The list is not random: actives were taken first. Their share in the collection is about 3.3%.
GAA850 FXN act = FXN promoter activators, primary screen, cell-based, luciferase luminescence, HEK293 lucGAA850 | HEK293 lucGAA850 FXN promoter luciferase reporter, 24 h; percent of 10 µM SAHA response | activation, % at 6 µM | 0.56% of 360,000 active | AID 540364, 2011;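 active = activation above the average of all compounds screened plus 3 SD, cutoff fixed separately per campaign, cut at about 7.5% in these data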;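 note: 0% = DMSO wells and 100% = 10 µM SAHA wells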
Wnt act = Wnt/beta-catenin pathway activators, primary screen, cell-based, plate reader, single point; Wnt/beta-catenin reporter cell assay, activator; activation, % at 9.35 µM; 1.2% of 300,000 active; AID 743398, 2014; in the data active = activation above about 30%, passing the limit was not always enough; inconclusive = no clear call, values can overlap the other calls;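 note: 0% = neutral control wells and 100% = positive control wells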
esBAF inh = Bmi1 luciferase reporter increase in mESCs, primary screen, esBAF inhibitor project, mouse ES cells, Bmi1 luciferase knock-in, single point | 24 h; 100% = twice the neutral-well signal | reporter increase, % at 12.5 µM | 2% of 350,000 active; in the data active = activation above about 40%; inconclusive = no clear call, values can overlap the other calls;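 note: 0% = median of the plate's neutral control wells and 100% = double that signal; a rise in the Bmi1 reporter signal indicates esBAF inhibition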
Statin myotox sup = suppressors of statin myotoxicity in C2C12 myotubes, primary screen, cell-based, single point, plate reader. C2C12 myotubes + simvastatin, ATP luminescence, 48 h; scaled: DMSO 0, geranylgeraniol control 100. 0.78% of 330,000 active. rescue of ATP level, % at 7.49 µM;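 active = mean ATP rescue above about 67%, or every replicate alone reaching that limit, limit read from the data, passing the limit was not always enough; inconclusive = no clear call, values can overlap the other calls; inactive = mean under the limit and some replicate under it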;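 note: myotubes were challenged with 10 µM simvastatin during compound exposure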
MITF TRPM1 HTS = activators of MITF-driven TRPM1 promoter reporter, primary screen, cell-based, SK-MEL-5, luciferase, single point; AID 588334, 2011; 0.75% of 300,000 active; SK-MEL-5 TRPM1-promoter luciferase, 24 h; % of positive control, neutral wells = 0; activation, % at 12.5 µM;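 active = mean activation of at least 80% with every replicate also reaching 80%; inconclusive = mean reaches 80% but some replicate falls short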;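 note: 0% = neutral control wells and 100% = parthenolide positive control wells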
Starred values were filed as active, the others as inactive; ? = inconclusive; . = no result shown.

SMILES	GAA850 FXN act	Wnt act	esBAF inh	Statin myotox sup	MITF TRPM1 HTS
O=C(CCNC(=O)c1ccc(Br)cc1)Nc1ccc(S(=O)(=O)N2CCOCC2)cc1	0.5	35.9*	-7.7	-0.7	2.9
CSc1nnc(NC(=O)c2ccco2)s1	5.1	0.1	13.3	4.6	19.7
O=[N+]([O-])c1ccc(Nc2ccc3ccccc3c2)nc1	7.3	-0.4	95.6*	-22.4	79.5
Cc1ccn2cc(-c3cccc(NC(=O)c4ccccc4)c3)nc2c1	4.2	17.2	.	.	105.0*
CN(C)CCCNC(=O)C[C@H]1CC[C@H](NS(=O)(=O)c2ccccc2)[C@@H](CO)O1	.	.	1.9	-1.1	.
COCc1cc(C)nc(SCC(=O)Nc2ccc3[nH]c(=O)[nH]c3c2)c1C#N	0.9	-4.1	-6.6	-4.6	5.7
CCN(CC)S(=O)(=O)c1ccc(NC(=O)c2ccc(N(C)S(C)(=O)=O)cc2)cc1	-3.6	-4.5	2.9	104.2*	.
O=C1c2ccccc2NC(c2ccccn2)N1c1ccc(Cl)cc1 (stereo not given)	3.1	.	60.7*	-1.2	76.4
O=C(c1ccc([N+](=O)[O-])o1)N1CCN(c2nc3c(F)cc(F)cc3s2)CC1	2.4	6.0	-12.4	?	-79.0
CNc1ccc(/C=C/C(=O)c2ccc(C)cc2)cc1[N+](=O)[O-]	3.1	-1.8	.	.	-2.3
S=C(NNC(=S)Nc1ccc(Cl)cc1)NNc1ccccc1	2.1	2.1	.	.	.
c1cnc2ccc(C(c3nnnn3C3CCCC3)N3CCN(c4nc5ccccc5s4)CC3)cc2c1 (stereo not given)	-2.9	-2.7	5.3	122.2*	5.0
Cc1cc(OCC(=O)N(C)C2CCCCC2)ccc1Cl	4.0	59.9*	3.9	-7.7	39.1
C[C@@H]1CN([C@@H](C)CO)C(=O)c2cccc(NC(=O)Nc3ccc(C(F)(F)F)cc3)c2O[C@H]1CN(C)S(C)(=O)=O	.	.	1.5	7.3	.
Cc1ccc(NC(=O)CCc2c(C)nn(-c3ccc(N4CCOCC4)nn3)c2C)cc1F	1.6	5.9	52.6*	-4.3	59.8
O=C1Nc2ccccc2/C1=C/c1cnc(-c2ccccc2)[nH]1	5.5	41.3*	?	3.6	.
CC(Sc1nc2ccccc2[nH]1)C(=O)O (stereo not given)	6.5	-0.1	-2.8	-10.9	11.4
CCN(CC)S(=O)(=O)c1ccc(NC(=O)c2ccccc2N(C)S(C)(=O)=O)cc1	2.9	-1.3	3.0	-8.8	-14.8
O=C(COc1ccccc1[N+](=O)[O-])N/N=C/c1cccc(OC(=O)c2ccc3c(c2)OCO3)c1	6.3	28.6	.	.	95.1*
CCc1ccc(OC(=O)Nc2ccccc2)cc1	5.6	23.5	-4.6	2.0	92.2*
CCOC(=O)c1sc2nc(-c3cccnc3)ccc2c1N	7.0	51.9*	.	.	77.3
C[C@@H]1CN([C@@H](C)CO)C(=O)c2cc(-c3ccccc3F)cnc2O[C@H]1CN(C)Cc1ccc(F)cc1	.	.	-0.9	-10.6	.
COC(=O)c1ccc2nc(NC(=O)C3CCCCC3)sc2c1	2.6	22.6	.	.	37.7
C[C@@H]1CCCCO[C@H](CN(C)S(=O)(=O)c2ccccc2)[C@@H](C)CN([C@@H](C)CO)C(=O)c2cc(NC(=O)NC3CCCCC3)ccc2O1	.	.	-2.7	.	.
C[C@@H]1CN([C@@H](C)CO)C(=O)c2cc(NC(=O)C3CCCCC3)ccc2O[C@@H](C)CCCCO[C@H]1CN(C)S(C)(=O)=O	.	.	-2.5	3.4	.
SMILES	GAA850 FXN act	Wnt act	esBAF inh	Statin myotox sup	MITF TRPM1 HTS
CCc1cc2c(=O)[nH]c(N3CCCC3)nc2s1	4.7	22.2	.	.	40.8
COc1ccc(NC(=O)COc2ccc(C)nc2[N+](=O)[O-])cc1S(N)(=O)=O	0.6	-1.0	-7.0	4.5	-6.1
CC1(C)NC(=O)N(CC(O)CN2C(=O)CCC2=O)C1=O (stereo not given)	-0.4	.	-2.4	10.5	.
O=C(/C=C/c1ccco1)N1CCc2ccccc21	2.3	16.8	-21.1	-5.8	-1.8
S=C(Nc1ccc(Br)cc1)NC1CCCCC1	1.4	7.2	43.4*	-8.3	29.9
COC(=O)c1c(-c2cc(OC)cc(OC)c2)sc2ccc(OC)cc12	2.0	7.3	20.1	-3.5	36.9
COCC(=O)Nc1ccc2c(c1)C(=O)N(C)[C@@H]1CC[C@@H](CC(=O)NCc3ccc(OC)cc3)O[C@@H]1CO2	.	.	-2.5	9.0	.
CC(/C=N/NC(=O)Cc1cccs1)=C\c1ccccc1	6.4	.	.	.	123.6*
CCCNC(=O)C[C@H]1CC[C@@H]2[C@H](COc3ccc(NC(=O)COC)cc3C(=O)N2C)O1	.	.	-4.0	0.8	.
CC(C=NNc1ccc([N+](=O)[O-])cn1)=Cc1ccccc1	5.0	63.7*	-8.1	-1.4	77.9
Cc1nnc(NC(=O)C2COc3ccccc3O2)s1 (stereo not given)	3.6	.	46.2*	3.0	.
CCc1ccc(C(=O)/C=C/c2cnn(C)c2C)s1	2.6	23.2	55.0*	0.8	.
O=C(C[C@H]1CC[C@H](NC(=O)c2ccccc2)[C@H](CO)O1)NCc1ccncn1	.	.	-0.1	6.1	.
CSc1ccccc1NC(=O)COc1ccc(Cl)cc1Cl	6.5	.	47.4*	8.9	13.3
CN(C)CC(=O)Nc1ccc2c(c1)[C@H]1C[C@H](CC(=O)NCc3cc(F)ccc3F)O[C@H](CO)[C@H]1O2	.	.	4.7	5.6	.
Cc1csc(-c2coc3cc(O)cc(C)c3c2=O)n1	3.4	22.2	60.2*	-0.5	9.6
N#Cc1c(-c2cccnc2)c2c([nH]c1=O)-c1ccccc1OC2	0.3	43.7*	2.6	6.9	.
CC(=O)Nc1ccc(C(=O)N/N=C/c2ccc(F)cc2)cc1	0.1	-1.3	.	.	1.1
Cc1ccc(C)c(C(=O)CSc2nnnn2C(C)C)c1	0.0	.	51.4*	-0.4	45.0
C[C@H](CO)N1C[C@H](C)[C@@H](CN(C)C(=O)c2ccc(F)cc2)OCc2ccccc2-c2ccccc2C1=O	.	.	-1.1	-15.5	.
Cc1cccc(C)c1NC(=O)c1c[nH]c2ccccc12	1.1	23.0	49.1*	3.7	77.4
C[C@@H]1CCCCO[C@H](CN(C)Cc2ccc3c(c2)OCO3)[C@@H](C)CN([C@H](C)CO)C(=O)c2cc(NS(C)(=O)=O)ccc2O1	.	.	-3.4	-4.5	.
Cc1noc(C)c1NC(=O)N(C)C[C@H]1Oc2ccc(NC(=O)Nc3cccc4ccccc34)cc2C(=O)N([C@@H](C)CO)C[C@H]1C	.	.	2.5	-11.5	.
C[C@@H]1CN([C@H](C)CO)C(=O)Cc2cc(NC(=O)Cn3cnnn3)ccc2O[C@@H]1CN(C)C(=O)NC1CCCCC1	.	.	1.0	3.7	.
N#Cc1nc(-c2ccccc2)oc1NCc1ccco1	2.4	1.5	-30.3	2.7	45.4
Cc1cc(=O)oc2cc(OCc3c(F)cccc3Cl)ccc12	.	42.1*	.	.	.
CC(C(=O)N1CCCc2ccccc21)N1C(=O)c2ccccc2C1=O (stereo not given)	-0.2	.	9.9	109.4*	7.1
O=C(CCN1CCc2ccccc2C1)c1ccc2c(c1)OCCO2	-2.3	.	5.6	-1.8	.
c1ccc(CNc2nc3ccccc3[nH]2)cc1	4.7	19.9	15.1	-33.4	83.3*

Screening results: PubChem BioAssay, several laboratories
